Results taken from the supplement of paper PMC3545927.
The other results are listed elsewhere or left out. The true hit rate is not given.

Molecular target: furin, P09958
Assay: furin cleavage Z-score vs untreated control; higher = more cleavage, active = 3.5 or more, inactive = 1 or less, 8 variable residues between constant flanks
In short: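 Purified furin cleaved 8-mer peptides that were fused to a cDNA oligonucleotide and held on magnetic beads by their N-terminus. Each 0.01 ml reaction used a 1:10 enzyme:substrate ratio in 50 mM HEPES pH 7.5 with CaCl2 and NaCl and ran 7.5, 15 or 30 min. Released DNA was adapter-tagged by PCR and sequenced, and read counts gave abundance. The cleavage Z-score came from log counts against furin-free reactions, lowess-adjusted and scaled by median absolute deviation.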

Chain of furin, P09958 (P09958 whole entry): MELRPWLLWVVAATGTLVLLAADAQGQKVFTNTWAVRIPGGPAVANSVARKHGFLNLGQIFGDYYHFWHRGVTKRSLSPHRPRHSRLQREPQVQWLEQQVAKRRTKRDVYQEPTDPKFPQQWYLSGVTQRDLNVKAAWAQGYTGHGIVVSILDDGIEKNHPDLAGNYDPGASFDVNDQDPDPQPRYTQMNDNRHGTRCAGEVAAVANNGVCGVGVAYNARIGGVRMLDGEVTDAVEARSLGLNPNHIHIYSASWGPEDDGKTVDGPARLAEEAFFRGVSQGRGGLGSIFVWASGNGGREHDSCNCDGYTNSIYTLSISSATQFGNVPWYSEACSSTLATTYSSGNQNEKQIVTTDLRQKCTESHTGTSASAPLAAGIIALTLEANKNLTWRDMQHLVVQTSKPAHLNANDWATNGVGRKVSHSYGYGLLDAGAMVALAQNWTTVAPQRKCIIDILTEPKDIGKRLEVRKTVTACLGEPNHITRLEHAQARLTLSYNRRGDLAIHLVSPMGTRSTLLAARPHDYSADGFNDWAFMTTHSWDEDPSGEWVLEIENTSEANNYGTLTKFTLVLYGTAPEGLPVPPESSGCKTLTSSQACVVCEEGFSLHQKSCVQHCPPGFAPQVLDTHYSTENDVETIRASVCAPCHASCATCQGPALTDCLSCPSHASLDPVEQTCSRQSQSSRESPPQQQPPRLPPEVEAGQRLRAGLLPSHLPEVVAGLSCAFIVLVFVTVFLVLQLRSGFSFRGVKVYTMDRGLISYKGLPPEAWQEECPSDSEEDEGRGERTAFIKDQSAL

CAQYFLTRVEAGNASASA [HC584]
furin cleavage Z-score (7.5 min): -0.544 (inactive)
furin cleavage Z-score (15 min): -0.576 (inactive)
furin cleavage Z-score (30 min): 0.581 (inactive)

CADHLEFWEGAGNASASA [HC937]
furin cleavage Z-score (7.5 min): 0.211 (inactive)
furin cleavage Z-score (15 min): -1.35 (inactive)
furin cleavage Z-score (30 min): 0.811 (inactive)

CATVPCHRPSAGNASASA [HC2318]
furin cleavage Z-score (7.5 min): -1.23 (inactive)
furin cleavage Z-score (15 min): 0.611 (inactive)
furin cleavage Z-score (30 min): 0.585 (inactive)

CASFGSSSTSAGNASASA [HC1336]
furin cleavage Z-score (7.5 min): -0.845 (inactive)
furin cleavage Z-score (15 min): -1.34 (inactive)
furin cleavage Z-score (30 min): 0.561 (inactive)

CAPCGIVPAKAGNASASA [HC407]
furin cleavage Z-score (7.5 min): 0.926 (inactive)
furin cleavage Z-score (15 min): 0.441 (inactive)
furin cleavage Z-score (30 min): 0.898 (inactive)

CAITPCSGSWAGNASASA [HC1824]
furin cleavage Z-score (7.5 min): -0.759 (inactive)
furin cleavage Z-score (15 min): -0.739 (inactive)
furin cleavage Z-score (30 min): -0.66 (inactive)

CARPKRRKPRAGNASASA [FS-3017]
furin cleavage Z-score (7.5 min): 6.7 (active)
furin cleavage Z-score (15 min): 9.47 (active)
furin cleavage Z-score (30 min): 8.98 (active)

CAEVITSTWVAGNASASA [HC2184]
furin cleavage Z-score (7.5 min): -0.201 (inactive)
furin cleavage Z-score (15 min): -0.151 (inactive)
furin cleavage Z-score (30 min): 0.767 (inactive)

CAMEECKQHLAGNASASA [HC31]
furin cleavage Z-score (7.5 min): 0.641 (inactive)
furin cleavage Z-score (15 min): 0.811 (inactive)
furin cleavage Z-score (30 min): 0.523 (inactive)

CARSACQRQKAGNASASA [HC1392]
furin cleavage Z-score (7.5 min): 0.38 (inactive)
furin cleavage Z-score (15 min): -0.49 (inactive)
furin cleavage Z-score (30 min): 1.17

CADVPRRKRKAGNASASA [FS-1316]
furin cleavage Z-score (7.5 min): 7.09 (active)
furin cleavage Z-score (15 min): 7.66 (active)
furin cleavage Z-score (30 min): 8.13 (active)

CACVWRRKRKAGNASASA [FS-324]
furin cleavage Z-score (7.5 min): 4.9 (active)
furin cleavage Z-score (15 min): 7.08 (active)
furin cleavage Z-score (30 min): 5.25 (active)

CARSARRKRKAGNASASA [FS-1610]
furin cleavage Z-score (7.5 min): 9.41 (active)
furin cleavage Z-score (15 min): 11.4 (active)
furin cleavage Z-score (30 min): 7.56 (active)

CADIHRNKRKAGNASASA [FS-408]
furin cleavage Z-score (7.5 min): 0.37 (inactive)
furin cleavage Z-score (15 min): 0.486 (inactive)
furin cleavage Z-score (30 min): 2.04

CADVPCHRPSAGNASASA [HC2311]
furin cleavage Z-score (7.5 min): 0.698 (inactive)
furin cleavage Z-score (15 min): 1.24
furin cleavage Z-score (30 min): 0.271 (inactive)

CAPREVPCHRAGNASASA [HC2439]
furin cleavage Z-score (7.5 min): -1.48 (inactive)
furin cleavage Z-score (15 min): 1.55
furin cleavage Z-score (30 min): -0.302 (inactive)

CAWDVVCCSMAGNASASA [HC2108]
furin cleavage Z-score (7.5 min): 0.349 (inactive)
furin cleavage Z-score (15 min): -0.375 (inactive)
furin cleavage Z-score (30 min): 0.29 (inactive)

CARGPRARRSAGNASASA [FS-855]
furin cleavage Z-score (7.5 min): 7.87 (active)
furin cleavage Z-score (15 min): 7.54 (active)
furin cleavage Z-score (30 min): 4.95 (active)

CARGPRRASAAGNASASA [FS-1711]
furin cleavage Z-score (7.5 min): -0.617 (inactive)
furin cleavage Z-score (15 min): -0.431 (inactive)
furin cleavage Z-score (30 min): -0.848 (inactive)

CARGPRRRRSAGNASASA [FS-856]
furin cleavage Z-score (7.5 min): 11.2 (active)
furin cleavage Z-score (15 min): 10 (active)
furin cleavage Z-score (30 min): 7.78 (active)

CADSGGARRSAGNASASA [FS-226]
furin cleavage Z-score (7.5 min): -0.625 (inactive)
furin cleavage Z-score (15 min): -0.697 (inactive)
furin cleavage Z-score (30 min): -0.757 (inactive)

CARAKRVSWDAGNASASA [FS-1681]
furin cleavage Z-score (7.5 min): -0.617 (inactive)
furin cleavage Z-score (15 min): 0.099 (inactive)
furin cleavage Z-score (30 min): 0.302 (inactive)

CARAKRNAVLAGNASASA [FS-2545]
furin cleavage Z-score (7.5 min): 6.45 (active)
furin cleavage Z-score (15 min): 7.8 (active)
furin cleavage Z-score (30 min): 6.91 (active)

CARAKRFVSIAGNASASA [FS-1993]
furin cleavage Z-score (7.5 min): 4.74 (active)
furin cleavage Z-score (15 min): 4.17 (active)
furin cleavage Z-score (30 min): 5.92 (active)

CARAKRFASLAGNASASA [FS-2635]
furin cleavage Z-score (7.5 min): 4.64 (active)
furin cleavage Z-score (15 min): 6.47 (active)
furin cleavage Z-score (30 min): 8.89 (active)

CASTPCSASLAGNASASA [HC2557]
furin cleavage Z-score (7.5 min): 0.819 (inactive)
furin cleavage Z-score (15 min): 0.0223 (inactive)
furin cleavage Z-score (30 min): 0.939 (inactive)

CARAKRFLRKAGNASASA [FS-1992]
furin cleavage Z-score (7.5 min): 4.11 (active)
furin cleavage Z-score (15 min): 4.74 (active)
furin cleavage Z-score (30 min): 7.62 (active)

CASTPCSAVLAGNASASA [HC2550]
furin cleavage Z-score (7.5 min): -1.46 (inactive)
furin cleavage Z-score (15 min): -0.0198 (inactive)
furin cleavage Z-score (30 min): -0.52 (inactive)

CATTVRLRAYAGNASASA [HC928]
furin cleavage Z-score (7.5 min): 0.53 (inactive)
furin cleavage Z-score (15 min): 0.398 (inactive)
furin cleavage Z-score (30 min): -0.429 (inactive)

CAVQAWKSKKAGNASASA [HC1473]
furin cleavage Z-score (7.5 min): 0.322 (inactive)
furin cleavage Z-score (15 min): 1.5
furin cleavage Z-score (30 min): -0.486 (inactive)

CARIRRMADAAGNASASA [FS-2339]
furin cleavage Z-score (7.5 min): 8.4 (active)
furin cleavage Z-score (15 min): 10.5 (active)
furin cleavage Z-score (30 min): 8.11 (active)

CARDVRLVDAAGNASASA [FS-2655]
furin cleavage Z-score (7.5 min): -0.899 (inactive)
furin cleavage Z-score (15 min): -0.757 (inactive)
furin cleavage Z-score (30 min): 0.398 (inactive)

CARSGRSANAAGNASASA [FS-2522]
furin cleavage Z-score (7.5 min): 1.32
furin cleavage Z-score (15 min): 0.616 (inactive)
furin cleavage Z-score (30 min): 1.79

CAREDRDVNDAGNASASA [FS-2393]
furin cleavage Z-score (7.5 min): -1.02 (inactive)
furin cleavage Z-score (15 min): -2.7 (inactive)
furin cleavage Z-score (30 min): 0.632 (inactive)

CARMRRYADAAGNASASA [FS-2355]
furin cleavage Z-score (7.5 min): 5.77 (active)
furin cleavage Z-score (15 min): 7.7 (active)
furin cleavage Z-score (30 min): 6.66 (active)

CARMMRPVSDAGNASASA [FS-1753]
furin cleavage Z-score (7.5 min): -0.43 (inactive)
furin cleavage Z-score (15 min): 0.272 (inactive)
furin cleavage Z-score (30 min): -0.677 (inactive)

CARIRRMWNDAGNASASA [FS-2955]
furin cleavage Z-score (7.5 min): 3.22
furin cleavage Z-score (15 min): 2.6
furin cleavage Z-score (30 min): 4.32 (active)

CATDCFRKHPAGNASASA [HC452]
furin cleavage Z-score (7.5 min): 0.56 (inactive)
furin cleavage Z-score (15 min): -0.196 (inactive)
furin cleavage Z-score (30 min): 1.34

CAYLKGKWVPAGNASASA [HC549]
furin cleavage Z-score (7.5 min): 0.545 (inactive)
furin cleavage Z-score (15 min): -0.258 (inactive)
furin cleavage Z-score (30 min): -0.41 (inactive)

CAMEECSQHPAGNASASA [HC1779]
furin cleavage Z-score (7.5 min): -0.177 (inactive)
furin cleavage Z-score (15 min): -0.782 (inactive)
furin cleavage Z-score (30 min): 2.64

CARCKRGMKKAGNASASA [FS-1818]
furin cleavage Z-score (7.5 min): 0.324 (inactive)
furin cleavage Z-score (15 min): 0.604 (inactive)
furin cleavage Z-score (30 min): 3.09

CARCVRDCDPAGNASASA [FS-3243]
furin cleavage Z-score (7.5 min): 0.0718 (inactive)
furin cleavage Z-score (15 min): 1.92
furin cleavage Z-score (30 min): 2.77

CARCKRDCLEAGNASASA [FS-1996]
furin cleavage Z-score (7.5 min): 9.7 (active)
furin cleavage Z-score (15 min): 9.34 (active)
furin cleavage Z-score (30 min): 8.23 (active)

CARKKRTLRGAGNASASA [FS-2037]
furin cleavage Z-score (7.5 min): 5.12 (active)
furin cleavage Z-score (15 min): 8.31 (active)
furin cleavage Z-score (30 min): 6.62 (active)

CARCKRTVLDAGNASASA [FS-2482]
furin cleavage Z-score (7.5 min): 0.324 (inactive)
furin cleavage Z-score (15 min): 1.14
furin cleavage Z-score (30 min): 3.14

CARCKRGTGVAGNASASA [FS-2898]
furin cleavage Z-score (7.5 min): 6.24 (active)
furin cleavage Z-score (15 min): 6.78 (active)
furin cleavage Z-score (30 min): 5.78 (active)

CAEVVTSTGVAGNASASA [HC2236]
furin cleavage Z-score (7.5 min): 0.288 (inactive)
furin cleavage Z-score (15 min): -1.6 (inactive)
furin cleavage Z-score (30 min): -0.142 (inactive)

CARCRRGFGVAGNASASA [FS-1849]
furin cleavage Z-score (7.5 min): 0.0621 (inactive)
furin cleavage Z-score (15 min): 1.42
furin cleavage Z-score (30 min): 1.48

CARKKRSTGVAGNASASA [FS-2694]
furin cleavage Z-score (7.5 min): 8.73 (active)
furin cleavage Z-score (15 min): 11.5 (active)
furin cleavage Z-score (30 min): 10.3 (active)
